Values joined by “and” are separate entries in the source; they are usually repeats but may differ in a detail not shown here. Equal values may be shown once. This is part of a sample that, as a whole, favours compounds with a hit. Of some 79,000 tested, about 15% had one in any assay. Active and inactive are the calls of the source. Cut-off read from the data, not from the text of the source: active = growth inhibition above about 70%; inactive = the rest.
What was measured:
[1] = NCI Yeast Anticancer Drug Screen. Data for the rad50 strain (AID 155);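 note: 0% = growth of vehicle-only cultures of the same strain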; details: S. cerevisiae rad50 strain growth inhibition, stronger effect = higher value; at 50.0 µM unless noted
Summary of the method: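 Growth of the mutant yeast was measured after compound exposure and referenced to vehicle-treated cultures.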

[2] = NCI Yeast Anticancer Drug Screen. Data for the mec2-1 strain (AID 157); details: S. cerevisiae mec2-1 strain, stronger effect = higher value; at 50.0 µM unless noted
Summary of the method: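 Using mec2-1 yeast: add compound, measure growth, express inhibition versus vehicle-treated cultures.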

[3] = NCI Yeast Anticancer Drug Screen. Data for the sgs1 mgt1 strain (AID 161);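 note: 0% = growth of cultures given vehicle only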; details: S. cerevisiae sgs1 mgt1 strain, stronger effect = higher value; at 50.0 µM unless noted
Summary of the method: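 Compounds are added to genetically altered yeast, and growth is compared with cultures given vehicle alone to give percent inhibition.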

[4] = NCI Yeast Anticancer Drug Screen. Data for the cln2 rad14 strain (AID 165);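 note: 0% = growth equal to vehicle treated cultures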; details: S. cerevisiae cln2 rad14 strain, stronger effect = higher value; at 50.0 µM unless noted
Summary of the method: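 Yeast strain cln2 rad14, bearing defects in cell cycle control and DNA repair, serves as the test system; values reflect growth inhibition compared with vehicle.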

[5] = NCI Yeast Anticancer Drug Screen. Data for the bub3 strain (AID 167); details: S. cerevisiae bub3 mutant strain, stronger effect = higher value; at 50.0 µM unless noted
Summary of the method: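 Whole-cell yeast assay. The mutant strain was incubated with compounds, and growth inhibition was determined by comparison with vehicle-treated cells.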

[6] = NCI Yeast Anticancer Drug Screen. Data for the mlh1 rad18 strain (AID 175); details: S. cerevisiae mlh1 rad18 strain growth inhibition, stronger effect = higher value; at 50.0 µM unless noted
Summary of the method: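 Steps: expose repair-defective yeast to compound; measure growth; express inhibition against vehicle-treated controls.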

Measured: growth inhibition

CC(C)(O)C[N+](=O)[O-]
inactive: [1] 5.85% | [2] -1.8% | [3] 0.85% | [4] -7.7% | [5] 0% | [6] 3.05%

COC(=O)C(=O)C(C(=O)C(=O)Nc1cccc(C(C)=O)c1)c1nc2ccccc2[nH]c1=O (centres undefined)
inactive: [1] 2.7% | [2] -9.45% | [3] 2.15% | [4] 14.2% | [5] -18.9% | [6] 3.5%

O=C(C[n+]1csc2ccccc21)c1ccccc1
inactive: [1] 9% | [2] 15.3% | [3] 17.1% | [4] 20.4% | [5] 30.4% | [6] 3.8%

Clc1ccccc1Br
inactive: [1] 2.85% | [2] -11.2% | [3] 4.65% | [4] 0.55% | [5] 2.25% | [6] -8.3%

CC1(C)CNC[C@]2(C)OCCCO[C@@]3(C)CNCC(C)(C)NC(=O)[C@](C)(CNCC(C)(C)NC3=O)OCCCO[C@](C)(CNCC(C)(C)NC2=O)C(=O)N1
inactive: [1] -33.2% | [2] -22.2% | [3] -32.1% | [4] 0.5% | [5] -17.1% | [6] -46.2%

O=NNc1ccc(S(=O)(=O)c2ccc3ccccc3c2)cn1
inactive: [1] 31.7% | [2] 12.8% | [3] -24.9% | [4] -8.95% | [5] -25.6% | [6] -88.5%

CCC1(C=O)C(=O)NC(=O)N1C (centres undefined)
inactive: [1] 3.4% | [2] 1.05% | [3] 2% | [4] 6.25% | [5] 1.7% | [6] 6.45%

CSc1nc(N)cc(=O)n1C
inactive: [1] -16.1% | [2] -11.2% | [3] -23.9% | [4] -53.1% | [5] -9.05% | [6] 14.2%

CC12C(=O)C(C(c3ccccc3)=C1c1ccccc1)C1C(=O)OC(=O)C12 (centres undefined)
inactive: [1] -6.8% | [2] 2.8% | [3] -0.15% | [4] -1.6% | [5] -11.9% | [6] -6.65%

O=C(O)CCCCCCC(=O)O
inactive: [1] 2.1% | [2] -4.85% | [3] 2.85% | [4] 2.95% | [5] 0.9% | [6] -2.3%

Cc1ccc2[nH]c(C(=O)O)cc2c1
inactive: [1] 31.1% | [2] -6.8% | [3] 10.8% | [4] 10.3% | [5] 9% | [6] 28.1%

N#C/C(=C\c1cc(Cl)cc(Cl)c1O)c1nc2ccccc2[nH]1
inactive: [1] 43% | [2] 13.7% | [3] 38.4% | [4] 11.5% | [5] 26.9% | [6] 5.65%

NC1N=Nc2ccccc21 (centres undefined)
inactive: [1] 0.05% | [2] -5.95% | [3] 13.3% | [4] 4.3% | [5] -1.6% | [6] 41.3%

Cc1ccc(N2C(=O)CC(NC3CCCCC3)C2=O)cc1 (centres undefined)
inactive: [1] -6.2% | [2] -3% | [3] -9.65% | [4] -2.2% | [5] -5.6% | [6] -2.7%

CC(=O)NCCc1ccccc1
inactive: [1] -18.2% | [2] 20.9% | [3] 3.2% | [4] -19.3% | [5] 10% | [6] -0.1%

CO[C@@H]1C2=CC=CC=C[C@H]2n2c(=O)n(-c3ccccc3)c(=O)n21
inactive: [1] -10.2% | [2] 18.6% | [3] 18.4% | [4] -14.4% | [5] -1.15% | [6] 13.2%

O=C(NSN1CCOCC1)c1ccccc1
inactive: [1] 38.8% | [2] 25.8% | [3] 30% | [4] -45.6% | [5] 2.5% | [6] 38%

CCC(=O)COc1ccc(NC(NC(=O)C(C(F)(F)F)C(F)(F)F)(C(F)(F)F)C(F)(F)F)cc1
inactive: [1] 16.2% | [2] -24.8% | [3] 6.5% | [4] 29.2% | [5] -3.3% | [6] -16%

CCCCCCCC(=O)Nc1cccc(O)c1
inactive: [1] 4.8% | [2] -6.95% | [3] -11.7% | [4] -34.9% | [5] -6.3% | [6] -6.15%

Cc1ccc(N2C(=O)CC(N3CCCCC3)C2=O)cc1 (centres undefined)
inactive: [1] 29.1% | [2] 37.7% | [3] 68.2% | [4] 13.2% | [5] -2.05%
active: [6] 80.2%

Cc1ccc2nc(=O)c3cccnc3n2c1
inactive: [1] 25.9% | [2] 31.1% | [3] 29.9% | [4] 5.1% | [5] 23.8% | [6] 12.8%

O=C(O)CCC1=Nc2cccc3cccc(c23)NC1=O
inactive: [1] 36.2% | [2] 32.2% | [3] 7.75% | [4] -3.35% | [5] 12.9% | [6] 13.9%

Cc1ccc(S(=O)(=O)OCCN(CCOS(=O)(=O)c2ccc(C)cc2)c2cccc([N+](=O)[O-])c2)cc1
inactive: [1] 22.9% | [2] 8.85% | [3] 7.85% | [4] 22.4% | [5] -0.3% | [6] 21.4%

CCOCCC(=O)OCCCl
inactive: [1] 29.2% | [2] 9.4% | [3] 13.3% | [4] 10.1% | [5] 15.7% | [6] 22.9%

Cc1c(=O)n(C)c2ccccc2[n+]1[O-]
inactive: [1] 7.9% | [2] 16.1% | [3] 11.7% | [4] -8.65% | [5] 7.1% | [6] 7.65%

O=[N+]([O-])c1ccc(S/N=C\c2ccccc2)c([N+](=O)[O-])c1
inactive: [1] -9.95% | [2] 13.7% | [3] 0.25% | [4] 14.6% | [5] 7.2% | [6] 8.55%

Cc1ccc(S(=O)(=O)OC2CCN(C)CC2)cc1
inactive: [1] 36.5% | [2] 6.75% | [3] 15.8% | [4] 9.6% | [5] 43.2% | [6] 30.1%

O=C(Nc1ccccn1)c1ccccc1Cl
inactive: [1] 1.1% | [2] 3.1% | [3] -9.5% | [4] 4.2% | [5] -5.9% | [6] 19.3%

COC(=O)c1c(C)nc(C)c(N=O)c1-c1ccccc1C(F)(F)F
inactive: [1] 6.4% | [2] 5.5% | [3] 7.45% | [4] 20.1% | [5] 12.4% | [6] -44.6%

COc1ccc(NC(=O)CC(=O)n2nc(-c3ccccc3)c(N=Nc3ccccc3C(=O)O)c2-c2ccccc2)cc1
inactive: [1] -28.8% | [2] -13.1% | [3] -2.05% | [4] 2.85% | [5] 2.25% | [6] -13.5%

O/N=C1\c2ccccc2-c2cccc(Br)c21
inactive: [1] 0.25% | [2] 2.9% | [3] 4.55% | [4] -40.6% | [5] -9.6% | [6] 5.45%

CCc1ccc2c(c1)CCCC2(C)C
inactive: [1] -2.5% | [2] -10.2% | [3] 2.25% | [4] -8.3% | [5] 0.3% | [6] -0.05%

O=c1cc(C(F)(F)F)[nH]c2ccc(F)cc12
inactive: [1] 1.95% | [2] -10.4% | [3] 6.4% | [4] -27.6% | [5] -27% | [6] 7.55%

Cc1cc[nH]c(=O)c1[N+](=O)[O-]
inactive: [1] -12.3% | [2] -10.8% | [3] -2.85% | [4] -25.7% | [5] -9.65% | [6] 2.65%

CS(=O)(=O)OCCN(CCOS(C)(=O)=O)c1ccc([N+](=O)[O-])cc1[N+](=O)[O-]
inactive: [1] 22.6% | [2] -5.8% | [3] -0.2% | [4] 24.8% | [5] -3.95% | [6] 13.6%

NC(=S)/N=C/c1c(O)c2ccccc2oc1=O
inactive: [1] -15.8% | [2] 3.95% | [3] -37.5% | [4] 3.5% | [5] -12.7% | [6] -35%

NC(=O)NCCCC(N)C(=O)O (centres undefined)
inactive: [1] 7.7% and -23.9% | [2] -16.2% and -16.6% | [3] -5.85% and -13.1% | [4] -2.4% and 2.9% | [5] 9.45% and -39.5% | [6] -10.4% and -14.9%

O=C1CCC(=O)N1CNc1cccc(NCN2C(=O)CCC2=O)c1
inactive: [1] -5.35% | [2] -30.9% | [3] 11.9% | [4] 10.5% | [5] 3.9% | [6] -4.6%

CC(=O)c1ccc2c(c1)sc1ccccc12
inactive: [1] 66.9% | [2] -25.3% | [3] -6.4% | [4] -2.25% | [5] 28.5% | [6] 55.9%
